The list is not random: actives were taken first. Their share in the collection is about 1.2%.
RGS4-Gao reg: modulates binding of RGS4 to human Galphao. binding response (% of control), % at 10 µM. 220,000 compounds, 0.33% hits. AID 1415. Multiplexed bead flow cytometry; actives lie on both sides. P09471; in the data active = binding response below about 49% or above about 150%; inactive = in between;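 note: fluorescent Galphao activated with aluminum fluoride binding bead-coupled RGS4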
Target sequence (P09471 whole entry, looked up): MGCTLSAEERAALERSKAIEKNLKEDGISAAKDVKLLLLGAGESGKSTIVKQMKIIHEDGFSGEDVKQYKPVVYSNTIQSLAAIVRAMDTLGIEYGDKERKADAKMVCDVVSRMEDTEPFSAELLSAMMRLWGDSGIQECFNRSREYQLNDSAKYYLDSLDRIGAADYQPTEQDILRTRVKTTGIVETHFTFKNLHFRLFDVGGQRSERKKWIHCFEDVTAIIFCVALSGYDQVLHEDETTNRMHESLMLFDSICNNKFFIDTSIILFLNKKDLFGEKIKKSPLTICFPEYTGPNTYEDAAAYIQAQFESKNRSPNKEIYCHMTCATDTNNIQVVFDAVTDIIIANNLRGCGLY
RGS8-Gao reg: regulators of human RGS8-Galphao interaction | P09471 | multiplexed bead flow cytometry, RGS8-Galphao binding; actives lie on both sides | response (percent of control binding), % at 10 µM | 220,000 compounds, 0.34% hits | AID 1423; in the data active = response below about 60% or above about 140%; inactive = in between;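 note: Galphao activated as the GDP aluminium fluoride complex binding bead-coupled RGS8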
GSH bead fluor: compound fluoresces at 488/530 nm on GSH beads; AID 1776; GSH beads flow cytometry, compound fluorescence 488/530 nm; stronger effect = higher value; 190,000 compounds, 0.25% hits; fluorescence (KMESF) at 10 µM; in the data active = fluorescence above about 89;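 note: glutathione beads carrying GST-tagged Bcl family fusion proteins plus one bare bead set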
Avidin fluor: avidin bead compound fluorescence profile | Avidin beads, compound fluorescence 488/530 nm, flow cytometry; stronger effect = higher value | AID 1775 | fluorescence (KMESF) at 10 µM | 220,000 compounds, 0.38% hits; in the data active = fluorescence above about 47
RGS7-Gao reg: human RGS7-Galphao interaction regulation; Multiplexed bead flow cytometry, RGS7-Galphao binding; actives lie on both sides; binding response (% of control), % at 10 µM; 220,000 compounds, 0.35% hits; in the data active = binding response below about 49% or above about 150%; inconclusive = no clear call, values can overlap the other calls; inactive = in between;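 note: fluorescent Galphao held in activated GDP-AlF4 state binding bead-coupled RGS7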
RGS16-Gao HTS: RGS16-Galphao interaction regulator (human). O15492+P09471. bead-based flow cytometry RGS16-Galphao binding, fluorescence; actives lie on both sides. 220,000 compounds, 0.38% hits. binding response (% of control), % at 10 µM;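 note: Galphao activated by GDP with aluminum fluoride before binding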
Target sequence (O15492 whole entry, looked up): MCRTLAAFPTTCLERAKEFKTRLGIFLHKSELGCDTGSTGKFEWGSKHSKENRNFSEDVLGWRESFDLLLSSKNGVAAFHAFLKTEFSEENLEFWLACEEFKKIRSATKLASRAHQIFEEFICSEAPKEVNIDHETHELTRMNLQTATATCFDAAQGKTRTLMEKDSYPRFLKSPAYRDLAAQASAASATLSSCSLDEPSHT
Target sequence (P09471 whole entry, looked up): as the sequence (P09471 whole entry, looked up) above
RGS4-Gao HTS: RGS4-Galphao interaction regulator (human); shares compounds with RGS16-Gao HTS; multiplexed bead flow cytometry, RGS–Galpha-o binding; RGS4–Galpha-o binding response, % at 10 µM; 1,600 compounds, 99% hits;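 note: fluorescently labeled Galpha-o bound to GDP with aluminium fluoride binding biotinylated RGS beads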
Avidin counter: interferes with biotinylated probe binding to avidin beads; AID 1783; shares compounds with RGS16-Gao HTS; 1,700 tested, under 10 active; inhibition, % at 10 µM; streptavidin beads, fluorescein-biotin binding, flow cytometry;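 active = inhibition above 50%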;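 note: median green fluorescence of gated singlet beads compared with DMSO control wells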
RGS8-Gao confirm: confirmation of regulators of human RGS8-Galphao interaction. shares compounds with RGS16-Gao HTS. bead-based flow cytometry RGS8-Galphao binding, fluorescence; actives lie on both sides. binding response (% of control), % at 10 µM. 1,700 compounds, 3% hits. AID 1836; in the data active = binding response below about 72% or above about 130%; inactive = in between;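 note: Galphao activated as GDP AlF4 complex before binding bead RGS8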
RGS7-Gao single: confirmation of regulators of human RGS7-Galphao interaction; 1,700 compounds, 7.8% hits; response (percent of control binding), % at 10 µM; bead-based flow cytometry RGS7-Galphao binding; actives lie on both sides; shares compounds with RGS16-Gao HTS; in the data active = response below about 75% or above about 130%; inactive = in between;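 note: fluorescent Galphao activated with GDP and aluminum fluoride binding bead-coupled RGS7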
RGS16-Gao conf: confirmation of regulators of human RGS16-Galphao interaction; shares compounds with RGS16-Gao HTS; bead-based flow cytometry, RGS16-Galphao binding; actives lie on both sides; response (% of control binding), % at 10 µM; 1,700 compounds, 4% hits; AID 1838; in the data active = response below about 74% or above about 130%; inactive = in between;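 note: Galphao activated as the GDP aluminium fluoride complex binding bead-coupled RGS16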
RGS4-Gao confirm: RGS4-Galphao interaction regulation, single point confirmation; binding response (% of control), % at 10 µM; RGS4-Galphao binding, multiplexed bead flow cytometry; actives lie on both sides; shares compounds with RGS16-Gao HTS; 1,700 compounds, 4% hits; in the data active = binding response below about 74% or above about 130%; inactive = in between
RGS19-Gao single: RGS19-Galphao interaction regulation, single point confirmation | shares compounds with RGS16-Gao HTS | bead-based flow cytometry RGS19-Galphao binding; actives lie on both sides | response (percent of control binding), % at 10 µM | 1,700 compounds, 5% hits | AID 1841; in the data active = response below about 50% or above about 160%; inactive = in between
Of the large screens only hits and unclear results are named; the others gave an inactive call (follow-up assays come after a bar, where shown); [ ] = another dose, or the depositor's remark. Unless noted, the rule behind the calls is not given here.

Cc1ccc(Nc2nc(=O)c3cccnc3s2)c(Br)c1	RGS7-Gao reg inconclusive (no result: GSH bead fluor)
CCN(CC)C(=O)Oc1ccc(Cl)c2cccnc12	RGS7-Gao reg inconclusive
Cc1ccc(-n2c(SCC(=O)NCCN3C(=O)CSC3=O)nnc2-c2ccccc2)cc1	RGS16-Gao HTS 18 | RGS4-Gao HTS 90 | Avidin counter inactive | RGS8-Gao confirm inactive | RGS7-Gao single inactive | RGS16-Gao conf inactive | RGS4-Gao confirm inactive | RGS19-Gao single inactive
Cn1c(COc2ccccc2)nnc1SCC(=O)Nc1ccc2c(c1)OCO2	RGS16-Gao HTS -21 | RGS4-Gao HTS 83 | Avidin counter inactive | RGS8-Gao confirm inactive | RGS7-Gao single inactive | RGS16-Gao conf inactive | RGS4-Gao confirm inactive | RGS19-Gao single inactive
CC(C)(C)C(=O)Nc1nc2ccc(S(C)(=O)=O)cc2s1	none
Cc1nn(C(=O)N2CCCCC2)c(C)c1CN1C(=O)c2ccccc2C1=O	none (no result: RGS4-Gao reg, RGS8-Gao reg, Avidin fluor, RGS7-Gao reg, RGS16-Gao HTS) | Avidin counter inactive | RGS8-Gao confirm inactive | RGS7-Gao single inactive | RGS16-Gao conf inactive | RGS4-Gao confirm inactive | RGS19-Gao single inactive
CCCCn1nc2cc(C(=O)NCCc3cccs3)ccc2c1OCC	none
COc1ccc(OC)c(NC(=O)C(=O)NNC(=O)C23CC4CC(CC(C4)C2)C3)c1	RGS7-Gao reg inconclusive (no result: GSH bead fluor)
CCCCOc1ccc(S(=O)(=O)Nc2cc(OC)ccc2OC)cc1	none (no result: RGS4-Gao reg, RGS8-Gao reg, Avidin fluor, RGS7-Gao reg, RGS16-Gao HTS) | Avidin counter inactive | RGS8-Gao confirm inactive | RGS7-Gao single inactive | RGS16-Gao conf inactive | RGS4-Gao confirm inactive | RGS19-Gao single inactive
CCn1c(SCC(=O)OCc2ccccc2)nc2c1c(=O)n(C)c(=O)n2C	none
CCN1CCN(c2nc(S(=O)(=O)c3ccc(C)cc3)c(Cl)s2)CC1	none
CC(=O)Nc1ccccc1-c1nc2ccc(C(=O)N3CCN(c4cc(C)ccc4C)CC3)cc2[nH]c1=O	Avidin fluor 78, RGS7-Gao reg 168[activator] | RGS4-Gao HTS 111 | Avidin counter inactive | RGS8-Gao confirm inactive | RGS7-Gao single 74 | RGS16-Gao conf inactive | RGS4-Gao confirm inactive | RGS19-Gao single inactive
Cc1cc(C)c2c(=O)n(CC(=O)Nc3cccc(F)c3)sc2n1	RGS7-Gao reg inconclusive, RGS16-Gao HTS 17 (no result: GSH bead fluor) | RGS4-Gao HTS 83 | Avidin counter inactive | RGS8-Gao confirm 67 | RGS7-Gao single inactive | RGS16-Gao conf 17 | RGS4-Gao confirm inactive | RGS19-Gao single 24
Cc1ccc2c(C(=O)CNc3nncs3)c(C)[nH]c2c1	RGS7-Gao reg inconclusive (no result: GSH bead fluor)
COc1ccc(CC(=O)NNC(=O)c2nn(Cc3ccccc3)c(=O)c3ccccc23)cc1OC	RGS7-Gao reg inconclusive (no result: GSH bead fluor)
CCCN(CCC)c1nc(N(CCC)CCC)[nH]c(=O)n1	RGS4-Gao reg 16, RGS8-Gao reg 20, RGS7-Gao reg 5.2, RGS16-Gao HTS 9.2 | Avidin counter inactive | RGS8-Gao confirm inactive | RGS7-Gao single inactive | RGS16-Gao conf inactive | RGS4-Gao confirm inactive | RGS19-Gao single inactive
COCCn1c(C)cc(/C=C2/SC(=O)N(C(C)C(=O)OC)C2=O)c1C (stereo not drawn)	RGS4-Gao reg 222[activator], Avidin fluor 129, RGS7-Gao reg inconclusive, RGS16-Gao HTS 225[activator] (no result: GSH bead fluor) | Avidin counter inactive | RGS8-Gao confirm inactive | RGS7-Gao single inactive | RGS16-Gao conf inactive | RGS4-Gao confirm inactive | RGS19-Gao single inactive
COCCn1c(C)cc(C(=O)COC(=O)c2ccc3ncsc3c2)c1C	RGS4-Gao reg -46, RGS8-Gao reg 47, RGS7-Gao reg 15, RGS16-Gao HTS -53 | Avidin counter inactive | RGS8-Gao confirm inactive | RGS7-Gao single inactive | RGS16-Gao conf inactive | RGS4-Gao confirm inactive | RGS19-Gao single inactive
COc1ccc2cc(CCNC(=O)C3CCCC3)c(=O)[nH]c2c1	RGS8-Gao reg 146.6[activator] | RGS4-Gao HTS 110.8 | Avidin counter inactive | RGS8-Gao confirm inactive | RGS7-Gao single inactive | RGS16-Gao conf inactive | RGS4-Gao confirm inactive | RGS19-Gao single inactive
C=CCN(C(=O)Nc1ccc(F)cc1)C1CC(=O)N(c2ccc(OC)cc2)C1=O (stereo not drawn)	RGS8-Gao reg 158[activator] | RGS4-Gao HTS 134 | Avidin counter inactive | RGS8-Gao confirm inactive | RGS7-Gao single inactive | RGS16-Gao conf inactive | RGS4-Gao confirm inactive | RGS19-Gao single inactive
O=C(Nc1cccc(C(F)(F)F)c1)Oc1ccc(Cl)c2cccnc12	RGS4-Gao reg 26, RGS8-Gao reg 55, RGS7-Gao reg inconclusive (no result: GSH bead fluor) | Avidin counter inactive | RGS8-Gao confirm inactive | RGS7-Gao single inactive | RGS16-Gao conf inactive | RGS4-Gao confirm inactive | RGS19-Gao single inactive
COCCCN1CN(Cc2ccccc2)CNC1=S	RGS16-Gao HTS -3.3 | RGS4-Gao HTS 79 | Avidin counter inactive | RGS8-Gao confirm inactive | RGS7-Gao single inactive | RGS16-Gao conf inactive | RGS4-Gao confirm inactive | RGS19-Gao single inactive
Cc1cc(N2CCN(C(c3ccccc3)c3ccccc3)CC2)n2ncnc2n1	none (no result: RGS4-Gao reg, RGS8-Gao reg, Avidin fluor, RGS7-Gao reg, RGS16-Gao HTS) | Avidin counter inactive | RGS8-Gao confirm inactive | RGS7-Gao single inactive | RGS16-Gao conf inactive | RGS4-Gao confirm inactive | RGS19-Gao single inactive
Cn1nc(Oc2nc(N3CCOCC3)nc(N3CCOCC3)n2)ccc1=O	RGS4-Gao reg -23, RGS8-Gao reg 12, RGS7-Gao reg -4.9 | Avidin counter inactive | RGS8-Gao confirm inactive | RGS7-Gao single inactive | RGS16-Gao conf inactive | RGS4-Gao confirm inactive | RGS19-Gao single inactive
Cc1ccc(-n2cc(CN3CCN(C(=O)c4ncn[nH]4)CC3)c(-c3ccc(F)cc3)n2)cc1	RGS7-Gao reg inconclusive (no result: GSH bead fluor)
COC(=O)c1c(NC(=O)COC(=O)CCS(=O)(=O)c2ccc(C)cc2)sc(C)c1C	RGS16-Gao HTS 255[activator] | RGS4-Gao HTS 92 | Avidin counter inactive | RGS8-Gao confirm inactive | RGS7-Gao single 139[activator] | RGS16-Gao conf inactive | RGS4-Gao confirm inactive | RGS19-Gao single 160[activator]
Cc1cc(C)cc(-n2cc(C(=O)O)c(=O)cc2C)c1	none
O=C(NCc1ccc2c(c1)OCO2)NC12CC3CC(CC(C3)C1)C2	RGS8-Gao reg 149[activator] | RGS4-Gao HTS 136 | Avidin counter inactive | RGS8-Gao confirm inactive | RGS7-Gao single inactive | RGS16-Gao conf inactive | RGS4-Gao confirm inactive | RGS19-Gao single 223[activator]
Cc1ccc(OCC(=O)O/N=C(\N)Cc2ccc(Cl)cc2)cc1	none
Clc1cccc(-c2cc3nc4c(c(N5CCOCC5)n3n2)CCCC4)c1	none
Cc1nc2ccccc2c(=O)n1/N=C/c1ccncc1	none (no result: RGS8-Gao reg, Avidin fluor, RGS16-Gao HTS) | Avidin counter inactive | RGS8-Gao confirm inactive | RGS7-Gao single inactive | RGS16-Gao conf inactive | RGS4-Gao confirm inactive | RGS19-Gao single inactive
Cc1ccc(CSc2nnc(-c3ccncc3)n2N)cc1	RGS7-Gao reg inconclusive (no result: GSH bead fluor)
CCN(CC)C(=O)Oc1ccc(Br)cc1C(=O)Nc1ccc(F)cc1F	RGS7-Gao reg inconclusive (no result: GSH bead fluor)

From PubChem
